RORgamma inh: qHTS for inhibitors of ROR gamma transcriptional activity; Nuclear receptor ROR-gamma (Mus musculus), P51450; 5.4% of 310,000 active; Potency, µM (highest dose often 53.6 µM), for inactives: top-dose activity change, negative = inhibition, actives largely listed as inhibitors; Drosophila S2 Gal4-RORgamma UAS-luciferase reporter, 20 h; also: potency is read from the fitted curve at half-maximal effect; % is scaled to controls: 0 for no effect and ±100 for the full control effect; nearly all actives have a fitted effect of over 60% in size
Target sequence (P51450 whole entry, looked up, the tested form may be a part): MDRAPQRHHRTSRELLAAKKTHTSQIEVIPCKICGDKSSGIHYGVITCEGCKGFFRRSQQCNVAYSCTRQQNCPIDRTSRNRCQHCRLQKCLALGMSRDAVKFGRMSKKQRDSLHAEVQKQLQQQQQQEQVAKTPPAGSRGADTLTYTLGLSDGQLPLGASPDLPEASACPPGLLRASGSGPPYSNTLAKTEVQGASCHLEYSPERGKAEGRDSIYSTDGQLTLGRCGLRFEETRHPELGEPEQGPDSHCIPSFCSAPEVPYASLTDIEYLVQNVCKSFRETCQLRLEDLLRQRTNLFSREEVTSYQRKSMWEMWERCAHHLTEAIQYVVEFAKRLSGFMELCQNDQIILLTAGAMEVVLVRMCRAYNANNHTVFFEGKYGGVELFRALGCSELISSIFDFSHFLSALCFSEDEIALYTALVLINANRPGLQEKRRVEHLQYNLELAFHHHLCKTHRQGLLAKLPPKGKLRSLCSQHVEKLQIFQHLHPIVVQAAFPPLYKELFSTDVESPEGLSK
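A Gal4/UAS one-hybrid system in insect cells: metallothionein-promoter Gal4–ROR gamma fusion plus Photinus luciferase reporter. Copper sulfate 700 uM final, 20 hr ambient incubation, luminescent detection after 10 min with reagent.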
BRCA1 expr act: qHTS Assay to Identify Small Molecule Activators of BRCA1 Expression; Potency, µM (top dose mostly 46.1 µM), without a hit: top-dose activation, actives largely listed as activators; 1.1% of 380,000 active; MCF7-BRCA1-FFLuc reporter, luminescence, 48 h; response scale: scaled: vehicle 0%, 10 µM genistein 100%; also: potency is read from the fitted curve at half-maximal effect; nearly all actives have a fitted effect of over 80% in size
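MCF7-BRCA1-FFLuc, 2000 cells/well; 2 h attach, 37 °C/5% CO2; compound 48 h; luciferase substrate 15 min; luminescence end-point. Norm. to genistein 10 microM max activation and DMSO; concentration-response curves fitted.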
Giardia kill: Small Molecules that selectively kill Giardia lamblia: qHTS | Giardia lamblia trophozoite viability | activity change, % at 7.66 µM, hits read low | 0.15% of 340,000 active; in the data active = activity change below about -80%; inconclusive = between about -30% and that limit;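 also: parasites exposed to compound for two days anaerobically before the ATP read; % is scaled to controls: 0 for no effect and ±100 for the full control effect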
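ATP-content bioluminescence gauges trophozoite survival. Cells (100/well) receive compound and incubate anaerobically for 48 hrs at 37 deg C; detection reagent follows for 15-30 min at room temperature.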
ELG1 repair inh: qHTS screen for small molecules that inhibit ELG1-dependent DNA repair in human embryonic kidney (HEK293T) cells expressing luciferase-tagged ELG1; Potency, µM (titrated, usually from 46.1 µM), without a hit: at the top dose activity change, negative = inhibition, usual class: inhibitors; HEK293T ELG1-luciferase reporter, luminescence, 16 h; DNA damage induced by 5-fluorouridine; 2.3% of 330,000 active; also: potency is read from the fitted curve at half-maximal effect; % is scaled to controls: 0 for no effect and ±100 for the full control effect; nearly all actives have a fitted effect of over 55% in size
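5-Fluorouridine DNA damage + compound/DMSO, 2,000 cells/well, 16 h, 37 °C/5% CO2. ONE-Glo, 30 min RT, luminescence. Readout = decrease in reporter signal.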
VP16 counter: VP16 counterscreen qHTS for inhibitors of ROR gamma transcriptional activity; Drosophila S2 Gal4-VP16 UAS-luciferase, luminescence, 20 h; Potency, µM (doses to about 53.6 µM), for inactives: at the highest dose activity, negative = inhibition, most hits filed as inhibitors; 3.5% of 310,000 active;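 also: Gal4-VP16 expression switched on by copper sulfate through the metallothionein promoter; potency is read from the fitted curve at half-maximal effect; % is scaled to controls: 0 for no effect and ±100 for the full control effect; nearly all actives have a fitted effect of over 50% in size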
p53 reactivator: qHTS assay for re-activators of p53 using a Luc reporter. Potency, µM (series often up to 92.2 µM), inactives show top-dose activity change, positive = activation, hits mostly activators. H1299 p53-A138V BP100-luciferase reporter, luminescence, 24 h. 0.063% of 320,000 active. AID 504706, 2011; also: potency is read from the fitted curve at half-maximal effect; % of control where 0% means no effect; nearly all actives have a fitted effect of over 45% in size
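p53-null H1299 cells stably carrying temperature-sensitive p53-A138V and a BP100-luciferase reporter were pinned with compounds (4-point, 1:5 series) and held 24 hrs at 37 deg C. Luminescence was read 10 min after detection reagent.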
Starred values were filed as active, the others as inactive; ? = inconclusive; nt = no result given; ! = not confirmed by another sample; [ ] = dose if it differs, or a comment. Sampled rows, rich in hits. Any-hit rate of the full collection: about 7.6%. Unless noted, calls follow the shape of the dose curve; as a rule, active = well fitted curve in the direction sought with a large enough effect; inconclusive = small, poorly fitted or top-dose-only effect, or another doubt; inactive = no such curve, though single readings can be large; an effect the other way counts as inactive or inconclusive.

SMILES | RORgamma inh | BRCA1 expr act | Giardia kill | ELG1 repair inh | VP16 counter | p53 reactivator
CC1=C(C(=O)N(C(C)C)C(C)C)CC(CC(=O)NCCCCc2ccccc2)C(=O)N1Cc1ccc(C(C)(C)C)cc1 (centres undefined) | nt | -62.5% | nt | nt | nt | nt
COc1ccc(-c2ccn(-c3cccc(F)n3)n2)cc1 | 12.0% | 3.16µM* | -7.2 | ? | 9.5% | ?
CCOc1ccc(NC(=O)c2nccnc2CO)cc1 | ? | 5.62µM* | -3.2 | ? | ? | ?
Cc1nc2ccccc2nc(=O)c1NNc1ccccc1 | 31.5% | 5.01µM*! | -4.7 | ? | 8.7% | ?
O=C(N/N=C/c1c[nH]c2ccccc12)c1cc(-c2cccc3ccccc23)n[nH]1 | -44.8% | 8.8% | 6.0 | -29.2% | ? | 9.6%
Cn1c(N)c(C(=O)COC(=O)Cc2c(F)cccc2Cl)c(=O)n(C)c1=O | nt | -17.8% | -0.7 | 5.5% | nt | -0.5%
CC(=O)Nc1ccc(S(=O)(=O)NCCSCc2c(Cl)cccc2Cl)cc1 | ? | -52.0% | 17.5 | 23.1µM* | -28.0% | -4.0%
O=C(Nc1cccnc1)c1ccc(N2CCCC2)c([N+](=O)[O-])c1 | ? | -19.2% | 20.2 | -7.1% | -6.2% | -1.1%
O=S(=O)(Nc1cccc(-c2ccc(N3CCCCCC3)nn2)c1)c1ccccc1F | 17.8% | 12.6µM* | -23.0 | ? | 0.2% | ?
O=C(Nc1nnc(C2CCCO2)s1)c1ccc(Br)cc1 (centres undefined) | -4.5% | 11.2µM* | -8.1 | ? | ? | 14.3%
N#CCC(=O)N/N=C/c1ccc(OCc2ccccc2)cc1 | -12.6% | 7.94µM* | 23.8 | ? | -2.9% | 8.0%
COc1cc(C2N(C)C(=O)c3ccccc3N2C)ccc1O (centres undefined) | -9.2%[1.91 µM] | 2.4% | 5.8 | 3.2% | -5.1% | nt
O=C(Cc1ccccc1)Nc1nonc1NC(=O)c1ccccc1 | 1.0% | -12.1% | -3.4 | -1.9% | -14.4% | -4.0%
COc1ccc(NC(=O)Nc2ccccc2F)c([N+](=O)[O-])c1 | 33.4% | 84.8% | -23.2 | ? | -1.4% | 5.5%
COc1ccc(C(=O)N2CCOC2CNC(=O)C(=O)NCc2ccccc2Cl)cc1 (centres undefined) | 1.4% | -2.4% | -9.8 | -10.4% | -1.8% | -4.5%
CC(OCCN1CCCC1)(c1ccc(F)cc1)c1ccc(F)cc1 | -10.3% | -25.3% | -3.2 | -12.6% | -5.7% | -4.8%
CCCCn1nc2cc(C(=O)NCC34CC5CC(CC(C5)C3)C4)ccc2c1OC | 0.2% | -30.1% | -21.6 | ? | -11.6% | 8.0%
CC(OC(=O)C1=Cc2ccccc2OC1)C(=O)NCc1ccco1 (centres undefined) | 6.9% | 14.7% | 20.8 | -5.1% | -3.1% | 0.0%
CCn1c(-c2ccsc2)nc2c1c(=O)[nH]c(=O)n2Cc1ccccc1 | -23.4%[10 µM] | -20.2% | 23.4 | 16.4% | 1.7% | 1.7%
c1ccc(CN2CCOCC2)cc1 | -21.9% | 0.9% | 8.3 | -1.8% | -3.7% | 2.9%
CCC1CCCCN1CCCNC(=O)CSc1nc2nc(C)c(Cc3ccccc3Cl)c(C)n2n1 (centres undefined) | -1.3% | -24.4% | 3.8 | -4.4% | -0.9% | -4.9%
CCn1c(CN(C)c2ccccc2)nc2ccccc21 | 10µM* | -21.3% | 2.9 | 2.4% | 22.4µM* | 10.6%
O=[N+]([O-])c1ccccc1OC/C(=N\O)c1ccccc1 | 10.0% | 27.1% | 5.4 | -1.0% | 4.9% | 3.8%
Cn1c(=S)n(/N=C/c2ccc3c(c2)OCO3)c2ccccc21 | 11.2µM* | -11.0% | -7.6 | ? | 21.5% | 6.3%
CCNC(=S)NNc1nnc(-c2ccccc2)c(-c2ccccc2)n1 | 12.6µM* | -14.8% | -0.1 | ? | ? | 7.9%
SMILES | RORgamma inh | BRCA1 expr act | Giardia kill | ELG1 repair inh | VP16 counter | p53 reactivator
CCCOC(=O)c1ccc(Oc2cn[nH]c2-c2ccc(OC)cc2O)cc1 | 10µM* | -64.5% | -3.1 | ? | 22.4µM* | -5.1%
O=C(N/N=C/c1ccccc1O)C1(O)c2ccccc2-c2ccccc21 | 0.562µM* | -74.6% | -5.2 | ? | 0.794µM* | 10.7%
CCC(NC(=O)CCc1c(C)c2cc3c4c(oc3cc2oc1=O)CCCC4)C(=O)O (centres undefined) | ? | -18.9% | 22.1 | ? | ? | -3.0%
O=C(Nc1ccc2c(c1)OCO2)c1cccc2c1C(=O)N(Cc1cccnc1)C2 | ? | -16.2% | 5.5 | ? | -12.7% | -3.7%
Cc1ccc(S(=O)(=O)N(C)C)cc1NC(=O)c1cc(C(C)(C)C)nn1Cc1ccccc1 | 58.1% | -56.6% | -6.6 | ? | 5.7% | -1.1%
COc1ccc(S(=O)(=O)NNC(=O)Nc2ccccc2OC)c(OC)c1 | 15.0% | -15.3% | -29.1 | 12.4% | 2.7% | 1.4%
Cc1ccc(C(=O)NCCNC(=O)COc2ccc(Cl)cc2)cn1 | 18.3% | 3.8% | 25.0 | -4.2% | 2.6% | -4.4%
Cc1ccc(C)c(NC(=O)c2cc3ccccc3o2)c1 | 30.5% | 45.0% | -7.9 | ? | 3.9% | nt
O=C(Nc1ccc(NC(=O)C2CC2)cn1)c1ccccc1Cl | ? | 12.6µM* | -6.3 | ? | -3.1%[0.365 µM] | ?
COC(C(=O)N/N=C(\C)CC(=O)Nc1ccc(N(C)C)cc1)c1ccccc1 (centres undefined) | 12.6µM* | -0.6% | -9.1 | 1.5% | -29.9% | 1.9%
CN(C(=O)c1cccc(NC(=O)Cc2ccc(NC(=O)C3CCN(C(=O)C4CCC4)CC3)cc2)c1)C1CCCC1 | nt | -9.0% | -14.1 | nt | nt | nt
CC(=O)N1CCN(c2nc3c(C)ccc(Cl)c3s2)CC1 | nt | 0.0% | nt | nt | nt | nt
S=c1[nH]nc(COc2ccccc2)n1/N=C/c1ccco1 | 7.94µM* | 18.9% | -13.6 | -6.0% | -3.0% | 14.7%
CCNC(=S)NNC(=S)NCc1ccccc1 | 7.08µM* | -4.7% | 1.0 | -9.6% | ? | -7.7%
Cc1c(-n2c(SCC(=O)O)nnc2-c2ccccc2Cl)c(=O)n(-c2ccccc2)n1C | 22.2% | -7.4% | -10.9 | 8.2% | -9.8% | 3.4%
Cc1ccc(S(=O)(=O)N(C)C)cc1NC(=S)NC1CCCC(C)C1C (centres undefined) | 3.98µM* | -35.0% | -17.6 | -23.2% | 5.01µM* | -1.6%
COc1ccc(N2CCN(C(=O)c3ccc(CS(=O)(=O)c4ccccc4C)o3)CC2)cc1 | 41.7% | -28.5% | -21.6 | ? | 7.9% | nt

Assay outcomes (PubChem)
